# Test results from PubChem BioAssay AID1159580 (chemical genetic matrix, 2015).
# Several values for one entry are separate records, joined by “and”; a condition that tells them apart may be missing. Equal values may be shown once. Out of some 5,500 compounds screened, about 2,000 (36%) were called active. About 18% were inconclusive and are not listed. This is one part of the list. Values without a mark were called inactive. Cut-off read from the data, not from the text of the source: active = normalized growth mostly below about 0.91 (no sharp cut-off); inconclusive = no clear call, values can overlap the other calls; inactive = mostly above about 0.92.
# Assay: chemical genetic growth profiling, strain panel (AID 1159580);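 note: tested at 20 µM; growth read once vehicle control cultures reached saturation at 30 °C; 1 = growth at the plate median or of vehicle wells; lower values mean less growth of the strain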
# Settings: S. cerevisiae deletion strains, growth OD
smiles,measurement,setting,value
OCCN1CCN(CCCN2c3ccccc3Sc3ccc(Cl)cc32)CC1,normalized growth,"locus YAL013W, strain DEP1, hits give low values",1.02 and 1.01
same,normalized growth,"locus YAL021C, strain ccr4, hits give low values",1
same,normalized growth,"locus YAL026C, strain drs2, hits give low values",0.674 (active)
same,normalized growth,"locus YAL030W, strain snc1, hits give low values",1.01
same,normalized growth,"locus YAL040C, strain CLN3, hits give low values",0.984
same,normalized growth,"locus YBL061C, strain skt5, hits give low values",0.996
same,normalized growth,"locus YBR009C, strain hhf1, hits give low values",0.998
same,normalized growth,"locus YBR021W, strain FUR4, hits give low values",0.988
same,normalized growth,"locus YBR023C, strain chs3, hits give low values",0.996
same,normalized growth,"locus YBR171W, strain sec66, hits give low values",1.01
same,normalized growth,"locus YBR229C, strain ROT2, hits give low values",1.01
same,normalized growth,"locus YBR231C, strain swc5, hits give low values",1
same,normalized growth,"locus YBR279W, strain paf1, hits give low values",0.998
same,normalized growth,"locus YCL011C, strain gbp2, hits give low values",0.997
same,normalized growth,"locus YCL016C, strain dcc1, hits give low values",0.994
same,normalized growth,"locus YCL029C, strain bik1, hits give low values",0.984
same,normalized growth,"locus YCL061C, strain MRC1 (second series), hits give low values",1.01
same,normalized growth,"locus YCL061C, strain MRC1, hits give low values",1
same,normalized growth,"locus YCL069W, strain vba3, hits give low values",1.01
same,normalized growth,"locus YCR088W, strain abp1, hits give low values",1.01
same,normalized growth,"locus YDL005C, strain med2, hits give low values",1.01
same,normalized growth,"locus YDL035C, strain GPR1, hits give low values",0.996
same,normalized growth,"locus YDL040C, strain nat1, hits give low values",1
same,normalized growth,"locus YDL074C, strain BRE1, hits give low values",0.955
same,normalized growth,"locus YDL101C, strain DUN1, hits give low values",1.01
same,normalized growth,"locus YDL134C, strain PPH21, hits give low values",1.02
same,normalized growth,"locus YDL185W, strain tfp1, hits give low values",0.996
same,normalized growth,"locus YDL192W, strain arf1, hits give low values",1.01
same,normalized growth,"locus YDR001C, strain nth1, hits give low values",1
same,normalized growth,"locus YDR069C, strain doa4, hits give low values",0.987
same,normalized growth,"locus YDR101C, strain arx1, hits give low values",0.959
same,normalized growth,"locus YDR137W, strain rgp1, hits give low values",1.33 [resistant] (active)
same,normalized growth,"locus YDR150W, strain NUM1, hits give low values",1.03
same,normalized growth,"locus YDR159W, strain sac3, hits give low values",1.01
same,normalized growth,"locus YDR162C, strain NBP2, hits give low values",1
same,normalized growth,"locus YDR195W, strain ref2",1.12
same,normalized growth,"locus YDR297W, strain sur2, hits give low values",0.997
same,normalized growth,"locus YDR318W, strain mcm21, hits give low values",0.966
same,normalized growth,"locus YDR334W, strain swr1, hits give low values",1
same,normalized growth,"locus YDR335W, strain msn5, hits give low values",1
same,normalized growth,"locus YDR363W, strain ESC2, hits give low values",0.995
same,normalized growth,"locus YDR388W, hits give low values",0.979
same,normalized growth,"locus YDR392W, strain spt3, hits give low values",0.998
same,normalized growth,"locus YDR502C, strain sam2, hits give low values",0.96
same,normalized growth,"locus YEL003W, strain gim4, hits give low values",0.988
same,normalized growth,"locus YEL037C, strain rad23, hits give low values",1
same,normalized growth,"locus YEL061C, strain CIN8 (second series), hits give low values",1
same,normalized growth,"locus YEL061C, strain CIN8, hits give low values",1.01
same,normalized growth,"locus YER002W, strain NOP16, hits give low values",1.04
same,normalized growth,"locus YER015W, strain faa2, hits give low values",1
same,normalized growth,"locus YER016W, strain bim1, hits give low values",1
same,normalized growth,"locus YER110C, hits give low values",0.998
same,normalized growth,"locus YER111C, strain swi4, hits give low values",1
same,normalized growth,"locus YER155C, strain BEM2 (second series), hits give low values",0.971
same,normalized growth,"locus YER155C, strain BEM2, hits give low values",1.03
same,normalized growth,"locus YER167W, strain BCK2, hits give low values",1.01
same,normalized growth,"locus YFR010W, strain ubp6, hits give low values",0.976
same,normalized growth,"locus YGL078C, strain dbp3, hits give low values",0.994
same,normalized growth,"locus YGL086W, strain mad1, hits give low values",0.993
same,normalized growth,"locus YGL167C, strain pmr1, hits give low values",0.989
same,normalized growth,"locus YGL173C, strain kem1, hits give low values",0.972
same,normalized growth,"locus YGL227W, strain vid30, hits give low values",1.01
same,normalized growth,"locus YGL240W, strain doc1, hits give low values",1.04
same,normalized growth,"locus YGL248W, strain PDE1, hits give low values",1.02
same,normalized growth,"locus YGL253W, strain hxk2, hits give low values",0.997
same,normalized growth,"locus YGR078C, strain PAC10, hits give low values",0.997 and 0.999
same,normalized growth,"locus YGR135W, strain pre9, hits give low values",0.958
same,normalized growth,"locus YGR229C, strain SMI1, hits give low values",0.958
same,normalized growth,"locus YGR252W, strain gcn5, hits give low values",0.931
same,normalized growth,"locus YHR013C, strain ard1, hits give low values",0.995
same,normalized growth,"locus YHR027C, strain rpn1, hits give low values",0.988
same,normalized growth,"locus YHR030C, strain SLT2, hits give low values",1.02 and 0.987
same,normalized growth,"locus YHR079C, strain IRE1 (second series), hits give low values",0.984
same,normalized growth,"locus YHR079C, strain IRE1, hits give low values",0.993
same,normalized growth,"locus YHR094C, strain hxt1, hits give low values",0.992
same,normalized growth,"locus YHR129C, strain ARP1, hits give low values",1.01
same,normalized growth,"locus YHR142W, strain chs7, hits give low values",1.01
same,normalized growth,"locus YHR200W, strain rpn10, hits give low values",0.986
same,normalized growth,"locus YIL066C, strain RNR3, hits give low values",0.998
same,normalized growth,"locus YIL073C, strain SPO22, hits give low values",1.01
same,normalized growth,"locus YIL125W, strain kgd1, hits give low values",0.991
same,normalized growth,"locus YIR030C, strain dcg1, hits give low values",0.997
same,normalized growth,"locus YJL092W, strain hpr5, hits give low values",1
same,normalized growth,"locus YJL095W, strain BCK1 (second series), hits give low values",1
same,normalized growth,"locus YJL095W, strain BCK1, hits give low values",0.977 and 0.981
same,normalized growth,"locus YJL115W, strain asf1, hits give low values",1
same,normalized growth,"locus YJL129C, strain trk1, hits give low values",1.01
same,normalized growth,"locus YJL134W, strain LCB3, hits give low values",1.01
same,normalized growth,"locus YJL154C, strain vps35, hits give low values",1.01
same,normalized growth,"locus YJL164C, strain tpk1, hits give low values",0.988
same,normalized growth,"locus YJL166W, strain qcr8, hits give low values",1.01
same,normalized growth,"locus YJL168C, strain set2, hits give low values",0.991
same,normalized growth,"locus YJL187C, strain SWE1 (second series), hits give low values",1
same,normalized growth,"locus YJL187C, strain SWE1, hits give low values",1
same,normalized growth,"locus YJR043C, strain POL32, hits give low values",1.02
same,normalized growth,"locus YJR066W, strain TOR1, hits give low values",0.954
